# Target: T1, Aspartate--tRNA(Asp/Asn) ligase (Mycobacterium tuberculosis (strain ATCC 25618 / H37Rv)) (UniProt P9WFW3); further: in the data most compounds retested in dose-response had high values
# T1 sequence (whole entry): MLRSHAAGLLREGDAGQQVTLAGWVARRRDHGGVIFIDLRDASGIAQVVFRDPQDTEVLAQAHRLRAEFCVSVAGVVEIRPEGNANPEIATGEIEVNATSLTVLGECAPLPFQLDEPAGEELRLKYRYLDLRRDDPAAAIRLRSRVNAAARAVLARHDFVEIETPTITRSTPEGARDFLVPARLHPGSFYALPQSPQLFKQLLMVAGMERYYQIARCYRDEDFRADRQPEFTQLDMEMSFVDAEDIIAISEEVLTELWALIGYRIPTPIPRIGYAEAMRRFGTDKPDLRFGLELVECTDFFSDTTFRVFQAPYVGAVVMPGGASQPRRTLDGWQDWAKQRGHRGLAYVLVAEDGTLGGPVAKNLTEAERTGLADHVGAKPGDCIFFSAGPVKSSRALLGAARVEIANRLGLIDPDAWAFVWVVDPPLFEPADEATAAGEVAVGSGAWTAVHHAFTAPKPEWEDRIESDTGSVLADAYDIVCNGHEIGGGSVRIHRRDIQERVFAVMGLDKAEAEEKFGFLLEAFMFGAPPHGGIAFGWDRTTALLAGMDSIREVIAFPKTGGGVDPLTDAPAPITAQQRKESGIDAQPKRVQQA
# Assay: Assay for Asp RNA synthetase-1 from Mycobacterium tuberculosis
# Type: functional
# Parameters: scale not given: direction of the effect not stated beside the values
# Details: 30 µM
row,Compound,Percent Effect
1,CC(Cn1cccn1)NCc1csc(-c2ccccc2F)n1 (stereo not given),-4.2%
2,Cn1ncc2c1NC(=O)CC2c1ccccc1Cl (stereo not given),1.14%
3,O=C(COc1coc(CN2CCCCCC2)cc1=O)c1ccccc1,-4.01%
4,Cc1nc(CNC(=O)Cn2nc(-c3ccc(F)cc3)oc2=O)cs1,-0.967%
5,CN(Cc1ccc(N2CCCCC2)cc1)Cc1noc(C(C)(C)C)n1,1.93%
6,Cn1cc(CN2CC[C@H]3OCC[C@@H](C(=O)N4CCCCO4)[C@@H]3C2)cn1,2.85%
7,CCN(CC)C(=O)CCNc1cncc(-n2nc(C)cc2C)n1,1.51%
8,Cc1nnc(CN2CCCC(c3cc(C(N)=O)[nH]n3)C2)o1 (stereo not given),-2.96%
9,CCN(CC1CCCO1)C(=O)Nc1ccc(F)cc1OC (stereo not given),-2.28%
10,Cc1cc(CNC2CCCN(c3cccnn3)C2)no1 (stereo not given),6.9%
11,CC(=O)NCC(=O)N1Cc2nccn2CC(CN2CCCC2)C1 (stereo not given),-4.29%
12,CN(C)CC(=O)N1Cc2nc(C(=O)NCc3ccncc3)oc2C1,4.86%
13,CN(Cc1ccccn1)C1COC2(CCN(Cc3cccnc3)CC2)C1 (stereo not given),-2.07%
14,CC(C)c1ccc(-c2nnn(CCNS(C)(=O)=O)n2)cc1,-1.05%
15,CCn1c(C(=O)N2CCN(C(=O)COC)CC2)cc2ccccc21,-7.07%
16,CN1CC(=O)N(c2cccnc2)CC12CCN(C(=O)c1cccnc1)C2 (stereo not given),4.16%
17,Cn1cnnc1C1CCCN(C(=O)c2cc(Cl)c3c(c2)OCO3)C1 (stereo not given),-5.25%
18,Cc1cnc(N2CCC3(CCN(CC4CC4)C3=O)CC2)nc1,-3.05%
19,CSc1nccn1-c1cccc(C(=O)NCCCN2CCOCC2)c1,-1.07%
20,Cc1c(C)n(-c2ccccn2)c2nc3c(c(N)c12)CCCC3,-3.86%

row,Compound,Percent Effect
1,O=C(CCc1ccccc1)N1CCn2cc(CN3CCCC3)nc2C1,0.131%
2,CCOCc1ncn2c1CN(C(=O)Nc1cccc(C)c1)CC2,1.59%
3,CCOc1ccc(C#N)cc1NCC(=O)Nc1cc(C)no1,-5.54%
4,Cc1cccnc1NC(=O)CSc1ccc2c(c1)OCCO2,0.668%
5,CC(C)(C)c1cnc(CN2CCC[C@H]2CO)o1,-4.22%
6,O=C(Cc1ccc2c(c1)CCCC2)NCCc1ccccn1,2.5%
7,Cc1cc(C[S+]([O-])CC(=O)Nc2c(C)cccc2C)no1 (stereo not given),-6.04%
8,Cn1cnc(S(=O)(=O)NCCN2CCCCCC2=O)c1Cl,-1.7%
9,O=C(Cc1ccc(F)cc1)NCCNCC1CNc2ccnn2C1 (stereo not given),-2.44%
10,O=C(c1n[nH]c2c1CCN(Cc1nccs1)C2)N1CCCC1,-0.578%
11,Cc1nn(C)c(C)c1C1CCCN1Cc1cccc(C(N)=O)c1 (stereo not given),-1.14%
12,Cc1ccc(CN2CCCn3nnc(COCC4CC4)c3C2)s1,-4.16%
13,CCN(CC1CCOC1)C(=O)Nc1ccc(OC)nc1 (stereo not given),4.72%
14,COCCN1CC[C@]2(CN(C(=O)c3cccs3)C[C@H]2C)C1=O,1.59%
15,Cc1cc(NC(=O)NCc2cccnc2OC(C)C)n(C)n1,5.63%
16,Cc1ccc(CN2CC(C(=O)N3CCCC3)C3(CCOCC3)C2)s1 (stereo not given),10.8%
17,Cc1occc1CNC(=O)N(CCCO)C1CCc2ccccc21 (stereo not given),-3.25%
18,Cc1cc(-c2cnc(N3CCNC(=O)C3)nc2-c2cccnc2C)on1,-4.46%
19,CN(C)S(=O)(=O)N1CCC(Oc2ccc(C#N)cn2)CC1,5.76%
20,Cc1nc(CCNC(=O)C2CC(=O)N(C(C)(C)C)C2)sc1C (stereo not given),1.05%

# Target: Shiga toxin 2 (Escherichia coli O157:H7) (UniProt P09385+P09386)
# Assay: E. coli 0.157:H7 Shiga Toxin SOP - stx2 screening assay
# Type: functional
# Parameters: scale not given: direction of the effect not stated beside the values
# Details: 30 µM
row,Compound,Percent Effect
1,CC(Cn1cccn1)NCc1csc(-c2ccccc2F)n1 (stereo not given),-6.96%
2,Cn1ncc2c1NC(=O)CC2c1ccccc1Cl (stereo not given),6%
3,O=C(COc1coc(CN2CCCCCC2)cc1=O)c1ccccc1,-112%
4,Cc1nc(CNC(=O)Cn2nc(-c3ccc(F)cc3)oc2=O)cs1,17.9%
5,CN(Cc1ccc(N2CCCCC2)cc1)Cc1noc(C(C)(C)C)n1,-7.66%
6,Cn1cc(CN2CC[C@H]3OCC[C@@H](C(=O)N4CCCCO4)[C@@H]3C2)cn1,-10.1%
7,CCN(CC)C(=O)CCNc1cncc(-n2nc(C)cc2C)n1,-34.2%
8,Cc1nnc(CN2CCCC(c3cc(C(N)=O)[nH]n3)C2)o1 (stereo not given),4.59%
9,CCN(CC1CCCO1)C(=O)Nc1ccc(F)cc1OC (stereo not given),-7.53%
10,Cc1cc(CNC2CCCN(c3cccnn3)C2)no1 (stereo not given),-69.6%
11,CC(=O)NCC(=O)N1Cc2nccn2CC(CN2CCCC2)C1 (stereo not given),2.69%
12,CN(C)CC(=O)N1Cc2nc(C(=O)NCc3ccncc3)oc2C1,-45%
13,CN(Cc1ccccn1)C1COC2(CCN(Cc3cccnc3)CC2)C1 (stereo not given),-24.6%
14,CC(C)c1ccc(-c2nnn(CCNS(C)(=O)=O)n2)cc1,-43.9%
15,CCn1c(C(=O)N2CCN(C(=O)COC)CC2)cc2ccccc21,-41.5%
16,CN1CC(=O)N(c2cccnc2)CC12CCN(C(=O)c1cccnc1)C2 (stereo not given),-12%
17,Cn1cnnc1C1CCCN(C(=O)c2cc(Cl)c3c(c2)OCO3)C1 (stereo not given),-2.91%
18,Cc1cnc(N2CCC3(CCN(CC4CC4)C3=O)CC2)nc1,-8.57%
19,CSc1nccn1-c1cccc(C(=O)NCCCN2CCOCC2)c1,27.6%
20,Cc1c(C)n(-c2ccccn2)c2nc3c(c(N)c12)CCCC3,-68.1%

row,Compound,Percent Effect
1,O=C(CCc1ccccc1)N1CCn2cc(CN3CCCC3)nc2C1,-15.9%
2,CCOCc1ncn2c1CN(C(=O)Nc1cccc(C)c1)CC2,-12.7%
3,CCOc1ccc(C#N)cc1NCC(=O)Nc1cc(C)no1,-11.5%
4,Cc1cccnc1NC(=O)CSc1ccc2c(c1)OCCO2,-4.11%
5,CC(C)(C)c1cnc(CN2CCC[C@H]2CO)o1,-5.47%
6,O=C(Cc1ccc2c(c1)CCCC2)NCCc1ccccn1,29.1%
7,Cc1cc(C[S+]([O-])CC(=O)Nc2c(C)cccc2C)no1 (stereo not given),17%
8,Cn1cnc(S(=O)(=O)NCCN2CCCCCC2=O)c1Cl,17.3%
9,O=C(Cc1ccc(F)cc1)NCCNCC1CNc2ccnn2C1 (stereo not given),-33.6%
10,O=C(c1n[nH]c2c1CCN(Cc1nccs1)C2)N1CCCC1,-3.88%
11,Cc1nn(C)c(C)c1C1CCCN1Cc1cccc(C(N)=O)c1 (stereo not given),-1.22%
12,Cc1ccc(CN2CCCn3nnc(COCC4CC4)c3C2)s1,0.0593%
13,CCN(CC1CCOC1)C(=O)Nc1ccc(OC)nc1 (stereo not given),-156%
14,COCCN1CC[C@]2(CN(C(=O)c3cccs3)C[C@H]2C)C1=O,-8.13%
15,Cc1cc(NC(=O)NCc2cccnc2OC(C)C)n(C)n1,-9.92%
16,Cc1ccc(CN2CC(C(=O)N3CCCC3)C3(CCOCC3)C2)s1 (stereo not given),-7.63%
17,Cc1occc1CNC(=O)N(CCCO)C1CCc2ccccc21 (stereo not given),8.04%
18,Cc1cc(-c2cnc(N3CCNC(=O)C3)nc2-c2cccnc2C)on1,-9.56%
19,CN(C)S(=O)(=O)N1CCC(Oc2ccc(C#N)cn2)CC1,-4.88%
20,Cc1nc(CCNC(=O)C2CC(=O)N(C(C)(C)C)C2)sc1C (stereo not given),-3.12%

# From ChEMBL document CHEMBL3988442, “University of Dundee, Small-Polar-MMV Screening Library” (2021)
